15 compounds from the supplement of paper PMC9446081 can be followed below.

± gives the standard deviation of the averaged measurements.

This experiment has as its system RNA polymerase. In words: relative enzymatic activity vs untreated control (fraction); higher = less inhibition. As to conditions: 100 µM; incubation time: 2 h at 37 C. How it is done: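 In vitro enzymatic inhibition assays (ProFoldin kits) for 12 purified essential E. coli enzymes or complexes, each treated with 218 active antibacterial compounds at 100 µM for 2 h at 37°C. Read-outs were fluorescence or absorbance (phosphate detection, dye binding), converted to activity via standard curves and expressed relative to untreated DMSO controls.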
The compound `Cn1ncnc2c(=O)n(C)c(=O)nc1-2` registered a relative enzymatic activity of 0.587 ± 0.6.

`COP(=S)(OC)Oc1cc(Cl)c(Cl)cc1Cl` registered a relative enzymatic activity of 0.851 ± 0.025.

In turn, `CC(=O)[O][Hg][c]1ccccc1` yielded a relative enzymatic activity of 0.462 ± 0.044.

For the compound `O=[N+]([O-])c1ccc(N(CCO)CCO)c2c1no[n+]2[O-]`, the relative enzymatic activity is 0.679 ± 0.032.

As to `CCCCCCCCCCCCCCCC[N+](C)(C)C.[Br-]`, the relative enzymatic activity came out at 0.162 ± 0.021.

The compound `O=C1C=C2C(=CCOC2O)O1` (stereo not given) displayed a relative enzymatic activity of 0.56 ± 0.17.

Regarding `CN[C@H]1C[C@@H](N)[C@H](O)[C@@H](O[C@@H]2O[C@H](CO)[C@H](O)[C@@H]3O[C@@]4(O[C@H]23)O[C@H]([C@@H](N)CO)[C@H](O)[C@H](O)[C@H]4O)[C@@H]1O`, the relative enzymatic activity was found to be 0.8209 ± 0.0048.

In the case of `CN1C(=O)[C@]23CC4=CC=C[C@H](O)[C@H]4N2C(=O)[C@@]1(CO)SS3`, the relative enzymatic activity worked out at 0.838 ± 0.12.

`Cc1nc2c(=O)n(C)c(=O)nc-2n(C)n1` registered a relative enzymatic activity of 0.925 ± 0.15.

As to `[O-][n+]1ccccc1[S][Zn][S]c1cccc[n+]1[O-]`, the relative enzymatic activity was 0.954 ± 0.052.

Regarding `CCCCCCCCCCCCCCCC[n+]1ccccc1.[Cl-]`, the relative enzymatic activity is 0.2601 ± 0.0012.

As to `CNC1C(O)C(OC2C(N)CC(N)C(OC3OC(C(C)O)C(O)C(O)C3N)C2O)OCC1(C)O` (stereo not given), the relative enzymatic activity came out at 0.879 ± 0.05.

With `CCn1cc(C(=O)[O-])c(=O)c2cc3c(cc21)OCO3.[K+]`, the relative enzymatic activity is 0.7827 ± 0.0058.

In turn, `CN(C)[C@@H]1C(=O)[C@H](C(N)=O)C(=O)[C@@]2(O)C(=O)[C@@H]3C(=O)c4c(O)cccc4[C@@](C)(O)[C@H]3C[C@@H]12` registered a relative enzymatic activity of 0.7359 ± 0.0054.

The compound `C[CH2][Hg][S]c1ccccc1C(=O)[O-].[Na+]` showed a relative enzymatic activity of 0.959 ± 0.048.
